From PubChem
TRPM1 prom inh – inhibitors of MITF-driven TRPM1 promoter in melanoma cells; SK-MEL-5 TRPM1 promoter luciferase, 24 h; 330,000 tested, 0.83% active; inhibition, % at 12.5 µM;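 active = mean inhibition across replicates of 60% or more, whatever share of single replicates reaches that level; inconclusive = some that reach 60%, reason not given; inactive = mean inhibition across replicates below 60%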
Shn3 inh set2 – Schnurri-3 reporter inhibition in Clone20 osteoblasts. Clone20 osteoblast Shn3 3'UTR firefly luciferase, 24 h. inhibition, % at 12.5 µM. 360,000 tested, 0.52% active;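 active = mean inhibition of at least 75% with every replicate also reaching 75%; inconclusive = mean inhibition at least 75% but some replicate below; inactive = mean inhibition below 75%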
CF NFkB block – inhibitors of cystic fibrosis induced NF-kB | KKLEB NF-kB-GFP reporter, PAF-induced, GFP fluorescence overnight | inhibition, % at 5 µM | AID 588850 | 360,000 tested, 0.86% active;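 active = at least 50% inhibition at 5 µM, scaled per plate between neutral and stimulator controls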;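 also: PAF is a Pseudomonas aeruginosa culture filtrate used as stimulus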
Peg3 prom inh-1 – inhibitors of Peg3 promoter; inhibition, % at 20 µM; HeLa PEG-Prom luciferase reporter, luminescence, overnight; 360,000 tested, 1.7% active; AID 588405;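 active = inhibition of at least 50% at 20 µM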
KKLEB tox – reduces viability of KKLEB cystic fibrosis airway cells; KKLEB CF airway cells viability, ATPlite luminescence, overnight; hits give low values; cells stimulated with P. aeruginosa culture filtrate; activity change (cytotoxicity), % at 5 µM; 360,000 tested, 0.36% active;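 active = corrected activity change at or below -50% at 5 µM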
HIF-2a inh – HIF-2a inhibition | AID 624352 | 360,000 tested, 0.72% active | 786-0 RCC cells HIF-2a reporter, luciferase luminescence, overnight | inhibition, % at 18.8 µM;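 active = inhibition of the luminescence signal of 40% or more relative to plate controls, in a single-dose primary screen at 18.75 µM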
Peg3 prom inh-2 – confirmation of Peg3 promoter inhibitors. shares compounds with Peg3 prom inh-1. HeLa PEG-Prom luciferase reporter, luminescence, overnight. inhibition, % at 20 µM. 1,300 tested, 84% active;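 active = at 20 µM dose, 40% or more inhibition averaged across four replicates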
CF NFkB conf – CF NF-kB inhibition confirmation, single concentration. shares compounds with CF NFkB block. KKLEB CF airway cells, PAF-induced NF-kB-GFP fluorescence, overnight. inhibition, % at 5 µM. 1,300 tested, 64% active; in the data active = inhibition above about 40%;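 also: stimulus PAF is a Pseudomonas aeruginosa filtrate and not platelet activating factor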
Mdm2 MdmX conf – Mdm2/MdmX (human) interaction inhibition, confirmed; shares compounds with HIF-2a inh; SaOS-2 split-luciferase Mdm2/MdmX complementation, luminescence; inhibition, % at 8 µM; 740 tested, 99% active; AID 504601;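 active = mean inhibition of the luminescence signal across two replicates at or above 26 percent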
Target sequence (O15151 whole entry, looked up): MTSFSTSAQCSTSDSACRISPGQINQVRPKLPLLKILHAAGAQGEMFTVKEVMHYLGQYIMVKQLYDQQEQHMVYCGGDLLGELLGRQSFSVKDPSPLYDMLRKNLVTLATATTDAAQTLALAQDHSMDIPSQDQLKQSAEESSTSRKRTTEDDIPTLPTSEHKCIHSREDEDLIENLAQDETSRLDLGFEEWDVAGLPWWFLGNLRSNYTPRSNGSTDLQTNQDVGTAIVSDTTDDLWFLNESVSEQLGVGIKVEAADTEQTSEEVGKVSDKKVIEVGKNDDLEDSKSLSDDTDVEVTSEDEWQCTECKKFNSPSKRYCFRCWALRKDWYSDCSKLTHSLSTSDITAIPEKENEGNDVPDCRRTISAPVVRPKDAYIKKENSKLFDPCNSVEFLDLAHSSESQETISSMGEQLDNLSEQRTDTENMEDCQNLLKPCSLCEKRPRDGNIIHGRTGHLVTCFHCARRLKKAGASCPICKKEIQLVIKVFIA
Target sequence (Q00987 whole entry, looked up): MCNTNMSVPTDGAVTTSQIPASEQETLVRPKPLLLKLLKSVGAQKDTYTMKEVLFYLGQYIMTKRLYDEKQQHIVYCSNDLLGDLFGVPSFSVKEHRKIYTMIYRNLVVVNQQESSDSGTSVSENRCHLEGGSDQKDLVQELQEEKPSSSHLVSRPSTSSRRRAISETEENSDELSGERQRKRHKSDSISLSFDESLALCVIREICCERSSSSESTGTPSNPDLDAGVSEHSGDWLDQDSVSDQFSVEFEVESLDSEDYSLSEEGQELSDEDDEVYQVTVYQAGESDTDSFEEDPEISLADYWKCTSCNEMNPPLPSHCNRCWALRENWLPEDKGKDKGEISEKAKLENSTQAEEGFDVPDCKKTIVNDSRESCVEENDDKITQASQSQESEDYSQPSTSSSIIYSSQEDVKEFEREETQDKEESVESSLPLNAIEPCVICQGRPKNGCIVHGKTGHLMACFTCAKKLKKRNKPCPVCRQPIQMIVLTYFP
HIF-2a inh conf – HIF-2a inhibition, single concentration confirmation. inhibition, % at 18.8 µM. shares compounds with HIF-2a inh. 1,800 tested, 56% active. 786-0 RCC cells, HIF-2a luciferase reporter luminescence, overnight;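 active = mean inhibition across four replicates of at least 40 percent at the single tested concentration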
HIF-1a counter – inhibits HIF-1a reporter, a counter-screen for HIF-2a inhibitors; inhibition, % at 18.8 µM; MiaPaCa-2 HIF-1a luciferase reporter, desferoxamine, overnight; 1,800 tested, 72% active; shares compounds with HIF-2a inh;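 active = mean inhibition of the reporter signal across four replicates at the single tested dose of 50% or more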
Of the large screens only hits and unclear results are named; the others gave an inactive call (follow-up assays come after a bar, where shown). Shown are actives, neighbours in structure and some others; about 2.8% of the full set was active somewhere.

O=C(COC(=O)Cn1cc(C(F)(F)F)ccc1=O)NCc1ccccc1	none
Cc1ccc(/C=N/Nc2ccc(C(=O)O)cc2)s1	TRPM1 prom inh 81.3, Peg3 prom inh-1 68.7, HIF-2a inh 65.4 | Peg3 prom inh-2 62.3 | HIF-2a inh conf 81.8 | HIF-1a counter 76.3
C(=NNc1ccc2ccccc2n1)c1ccccn1	Shn3 inh set2 91.8, Peg3 prom inh-1 76.3, KKLEB tox -52.2, HIF-2a inh 69.1 (no result: TRPM1 prom inh) | Peg3 prom inh-2 78.0 | HIF-2a inh conf 80.8 | HIF-1a counter inactive
COc1ccc(N(C(=O)CCl)C(C(=O)NC2CCCCC2)c2cccnc2)cc1 (stereo not drawn)	TRPM1 prom inh 86.9, Peg3 prom inh-1 99.7 | Peg3 prom inh-2 98.9 | Mdm2 MdmX conf 103.5
COCCNC(=S)N1CCC(NC(=O)c2ccco2)CC1	none
COc1nc(N/N=C/c2ccc(-c3ccccc3[N+](=O)[O-])o2)nc(N2CCOCC2)n1	none
CCCCN(CC)C(=O)CSc1nc2n[nH]c(C)c2c(=N)n1-c1cccc(C)c1	Peg3 prom inh-1 53.5, HIF-2a inh 42.7 | Peg3 prom inh-2 43.4 | HIF-2a inh conf inactive | HIF-1a counter 61.4
CC(=O)c1cccc(-c2csc3ncnc(Sc4nnnn4C)c23)c1	Shn3 inh set2 95.2, CF NFkB block 71.1, Peg3 prom inh-1 87.5, HIF-2a inh 49.4 (no result: TRPM1 prom inh) | Peg3 prom inh-2 85.2 | CF NFkB conf inactive | HIF-2a inh conf 44.3 | HIF-1a counter 98.7
Nc1cccc2c1C(=O)N(C(=O)/C=C/c1ccc(F)cc1)C2=O	CF NFkB block 64.6, Peg3 prom inh-1 102.2 | CF NFkB conf inactive
CN(C)CCNc1ncnc2c1ncn2[C@H]1CN(Cc2ccccc2)C[C@@H](CO)O1	none (no result: TRPM1 prom inh)
N#CC(C#N)=C1C=CC=CN1/C(=C\c1ccco1)C(=O)c1ccc(Br)cc1	TRPM1 prom inh 85.2, Shn3 inh set2 89.6, CF NFkB block 79.4, Peg3 prom inh-1 110.5, HIF-2a inh 92.4 | Peg3 prom inh-2 97.6 | CF NFkB conf inactive | HIF-2a inh conf 97.7 | HIF-1a counter 104.8
CC(c1ccccc1)N(C)C(=O)CSc1nnc(C2CC2)n1C1CC1 (stereo not drawn)	none
COCOCCn1cc(CN2CCS(=O)(=O)N(Cc3ccc(-c4ccc(C)cc4)cc3)C(C)C2=O)nn1 (stereo not drawn)	none (no result: TRPM1 prom inh)
O=C1Nc2ccccc2N(O)N1c1cc(-c2ccc(Cl)cc2)[nH]n1	none
COC(=O)C1C=CC(OC2OC(COC(C)=O)C(OC(C)=O)C(OC(C)=O)C2OC(C)=O)n2c(=O)n(-c3ccccc3)c(=O)n21 (stereo not drawn)	TRPM1 prom inh 94.8, Shn3 inh set2 97.1, CF NFkB block 80.4, Peg3 prom inh-1 106.6, HIF-2a inh 85.4 | Peg3 prom inh-2 100.8 | CF NFkB conf 63.5 | HIF-2a inh conf 93.3 | HIF-1a counter 106.3
Cn1nnnc1Sc1ncnc2scc(-c3ccc4c(c3)OCO4)c12	Peg3 prom inh-1 75.5, HIF-2a inh 62.8 | Peg3 prom inh-2 77.5 | HIF-2a inh conf inactive | HIF-1a counter 77.5
CC(=O)O[C@@H]1[C@H]2[C@@H](C[C@@H](C)[C@@H]3C=CC(=O)[C@@]13C)OC(=O)[C@@H]2C	none
Cc1ccc(C(=O)Nc2ncc([N+](=O)[O-])s2)cc1	TRPM1 prom inh 62.8, Peg3 prom inh-1 75.8, HIF-2a inh 53.3 | Peg3 prom inh-2 56.4 | HIF-2a inh conf 79.6 | HIF-1a counter 92.6
CCCCCc1ccc(OCCCC[n+]2cccc(C)c2)c(CCCCC)c1	TRPM1 prom inh 78.9, CF NFkB block 57.7, Peg3 prom inh-1 97.5, HIF-2a inh 95.5 | Peg3 prom inh-2 96.6 | Mdm2 MdmX conf 102.2 | HIF-2a inh conf inactive | HIF-1a counter 105.8
COc1ccc(NC(=O)CCSCCc2ccccn2)cc1OC	none
O=C(Nc1ccccc1)c1cccc(-c2nnc(-c3ccccc3)o2)c1	none
CC(C)(C)OC(=O)[C@H](Cc1ccccc1)NC(=O)c1nc[nH]c1C(=O)NCCCCCN	none
Cc1ccc(-n2nc3c(c2NC(=O)c2ccc(S(=O)(=O)N4CCOCC4)cc2)CSC3)c(C)c1	none
C=CCn1c2ccccc2c2nnc(SCCN3CCCCC3)nc21	none
COCCn1c(SCC(=O)NC2CC2)nnc1-c1ccc(Cl)cc1	none
S=C(Nc1ccccc1)Nc1ccc(OCc2ccc(Cl)cc2Cl)cc1	TRPM1 prom inh 82.4, Shn3 inh set2 84.9, Peg3 prom inh-1 78.7, HIF-2a inh 92.8 | Peg3 prom inh-2 73.5 | HIF-2a inh conf 97.9 | HIF-1a counter 99.7
CC/C(=N/Nc1ccc(Cl)cc1)c1cnnc(SC)n1	none
COc1ccc(/C=C/c2nc3ccccc3n2C)cc1	Peg3 prom inh-1 68.3, KKLEB tox -53.2, HIF-2a inh 49.2 | Peg3 prom inh-2 78.3 | HIF-2a inh conf 88.8 | HIF-1a counter 90.9
CC(C)[n+]1ccn(C2=C([O-])c3ccccc3C(=O)/C2=N\S(=O)(=O)c2ccccc2)c1	none
CCc1ccc(-c2cc3c(=O)n(CC(=O)NCCCN4CCC(Cc5ccccc5)CC4)nc(C)n3n2)cc1	TRPM1 prom inh 96.4, Peg3 prom inh-1 99.7 | Peg3 prom inh-2 98.2 | Mdm2 MdmX conf 103.2
CCOC(=O)c1c(NC(C)=O)sc2c(OCC(O)CNC(C)(C)C)c(Br)ccc12 (stereo not drawn)	TRPM1 prom inh 71.9, Peg3 prom inh-1 108.1 | Peg3 prom inh-2 98.6 | Mdm2 MdmX conf 103.0
Cc1nn(C(C)(C)C)c(C)c1/C=N/OC(=O)Nc1ccc(Cl)c(Cl)c1	Peg3 prom inh-1 106.2, HIF-2a inh 94.4 (no result: Shn3 inh set2) | Peg3 prom inh-2 97.3 | HIF-2a inh conf 97.8 | HIF-1a counter 99.8
Cc1ccc(S(=O)(=O)Nc2cccc3cccnc23)c([N+](=O)[O-])c1	TRPM1 prom inh 88.4, CF NFkB block 67.6, Peg3 prom inh-1 103.2, HIF-2a inh 57.4 | Peg3 prom inh-2 95.5 | CF NFkB conf 107.8 | Mdm2 MdmX conf 101.5 | HIF-2a inh conf 74.7 | HIF-1a counter inactive
O=[N+]([O-])c1ccc(O)c(/C=N/NC(=S)Nc2ccc(Cl)cc2Cl)c1	none
CC(C)(C)c1nc(NC(=O)Nc2ccccc2)sc1Br	CF NFkB block 69.1 | CF NFkB conf 64.8
O=C(O)c1ccc(N/N=C/c2ccc(OC(=O)c3ccccc3Cl)cc2)cc1	Peg3 prom inh-1 64.4, HIF-2a inh 81.2 | Peg3 prom inh-2 57.9 | HIF-2a inh conf 84.2 | HIF-1a counter 79.7
CCCCCNC(=O)C(c1ccnc2ccccc12)n1c(=O)c(-c2cc3ccccc3[nH]2)nc2ccccc21 (stereo not drawn)	none (no result: TRPM1 prom inh, Shn3 inh set2, CF NFkB block, Peg3 prom inh-1, KKLEB tox)
CN(C)CCNc1ncnc2c1sc1nc(N3CCOCC3)c3c(c12)CC(C)(C)SC3	TRPM1 prom inh 76.8, Peg3 prom inh-1 80.7, HIF-2a inh 54.0 | Peg3 prom inh-2 93.5 | HIF-2a inh conf inactive | HIF-1a counter 80.1
